This note sets out measurements from PubChem BioAssay (NCATS).

Inconclusive results are not listed. The source made the active and inactive calls. Unless noted, no rule for the calls is given here.

Assay [1] in a line: qHTS profiling of the MIPE4 collection as inhibitors of Plasmodium falciparum (3D7) proliferation (AID 743344).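 Also: scaled between DMSO vehicle wells and 0.29 µM artemisinin as full inhibition.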 The settings on record: P. falciparum 3D7 in erythrocytes, SYBR Green DNA fluorescence, 72 h; at 28.5 µM unless noted. In a few lines: (§1)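 Parasite DNA was quantified by SYBR Green I fluorescence (ex 485, em 535 nm) after overnight lysis in saponin/Triton buffer at room temperature. Cultures at 0.3% parasitemia and 2.5% hematocrit were first exposed to compound for 72 h at 37 C; signals were normalised to artemisinin (0.29 uM) and vehicle wells.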
In general terms: qHTS replaces the single test concentration by a dilution series.

Assay [2] can be described thus: qHTS profiling of the MIPE4 collection as inhibitors of Plasmodium falciparum (DD2) proliferation (AID 743345). The settings on record: P. falciparum Dd2 in erythrocytes, SYBR Green DNA, 72 h; at 28.5 µM unless noted. The method, boiled down:
as §1

The nature of assay [3]: qHTS profiling of the MIPE4 collection as inhibitors of Plasmodium falciparum (DD2) proliferation (Rep 2) (AID 743346). The settings on record: P. falciparum Dd2 in erythrocytes, SYBR Green DNA, 72 h; at 28.5 µM unless noted. In a few lines: as §1
Assay [4] is described as follows: qHTS profiling of the MIPE4 collection as inhibitors of Plasmodium falciparum (HB3) proliferation (AID 743347).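 Also: plate controls were DMSO vehicle wells for no effect and artemisinin wells for full effect.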 The settings on record: P. falciparum HB3 in erythrocytes, SYBR Green DNA, 72 h; at 28.5 µM unless noted. The method, boiled down: as §1
Assay [5] can be described thus: High-throughput drug toxicity screening in the BPDCN cell line Gen2.2 (AID 1224824).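 Also: cells exposed to compounds for 48 h before reading.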 The settings on record: Gen2.2 BPDCN cells; at 45.8 µM (top of the series) unless noted. The method, boiled down: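 Seed 500 exponentially growing Gen2.2 cells/well; add compounds by pin tool; incubate 48 h, 37 °C, 5% CO2; add CellTiter-Glo, 15 min RT; read luminescence. % activity vs DMSO (100%) and bortezomib (0%).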

A short description of assay [6]: High-throughput drug toxicity screening in the BPDCN cell line Cal-1 (AID 1224825). The settings on record: Cal-1 BPDCN cell viability, qHTS; at 45.8 µM (top of the series) unless noted. In a few lines:
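CellTiter-Glo luminescence after 48 h compound exposure; percent activity scaled with DMSO as 100% and bortezomib (9.2 uM final) as 0%. Cal-1 cells seeded at 500/well in RPMI, 10% FBS, no phenol red.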

Assay [7] can be described thus: qHTS assay for measurement of the activity of small molecule inhibitors on Zika virus induced Caspase-3 activity in human iPSC derived neural progenitor cells (hNPCs) (AID 1224857; active = well fitted curve in the direction sought with a large enough effect; an effect the other way counts as inactive or inconclusive; also: nearly all actives have a fitted effect of over 65% in size; also: potency is read from the fitted curve at half-maximal effect). The method, boiled down: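 Zika virus (2 FFU/cell) infection of human iPSC-derived NPCs, 6 h, following 1 h compound preincubation. Read-out: Caspase-Glo 3/7 luminescence.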
A short description of assay [8]: qHTS assay for measurement of the activity of small molecule inhibitors on Zika virus induced Caspase-3 activity in human astrocytoma cells (AID 1224859; active = well fitted curve in the direction sought with a large enough effect; an effect the other way counts as inactive or inconclusive; also: potency is read from the fitted curve at half-maximal effect). In a few lines:
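Caspase activation in ZIKV-infected SNB-19 cells (2 FFU/cell, 6 h) measured by Caspase-Glo 3/7 luminescence after 30 min RT; compound pre-incubated 1 h; normalised to uninfected and infected controls.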

Assay [9] can be described thus: qHTS Screen of the MIPE 4.0 Collection Against Ewings Sarcoma (RDES) (AID 1259252; active = well fitted curve in the direction sought with a large enough effect; an effect the other way counts as inactive or inconclusive; also: nearly all actives have a fitted effect of over 35% in size; also: potency is read from the fitted curve at half-maximal effect). The method, boiled down: (§2)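 Dose series incubated 48 h with cells in RPMI plus 5% FBS, glutamine and penicillin/streptomycin; cell viability then quantified via CellTiter-Glo.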
Assay [10] in a line: qHTS Screen of the MIPE 4.0 Collection Against Ewings Sarcoma (TC71) (AID 1259253; active = well fitted curve in the direction sought with a large enough effect; an effect the other way counts as inactive or inconclusive; also: nearly all actives have a fitted effect of over 40% in size; also: potency is read from the fitted curve at half-maximal effect). The method, boiled down:
as §2

A short description of assay [11]: qHTS Screen of the MIPE 4.0 Collection Against Ewings Sarcoma (EW8) (AID 1259255; active = well fitted curve in the direction sought with a large enough effect; an effect the other way counts as inactive or inconclusive; also: nearly all actives have a fitted effect of over 35% in size; also: potency is read from the fitted curve at half-maximal effect;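 as to viability: 100% = DMSO-treated cells and 0% = medium-only wells without cells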). The method, boiled down:
as §2

Assay [12] in a line: qHTS Screen of the MIPE 4.0 Collection Against Ewings Sarcoma (TC32) (AID 1259256; active = well fitted curve in the direction sought with a large enough effect; an effect the other way counts as inactive or inconclusive; also: potency is read from the fitted curve at half-maximal effect; nearly all actives have a fitted effect of over 45% in size). In a few lines:
as §2

Assay [13] in a line: qHTS profiling for inhibitors of Plasmodium falciparum (DD2) proliferation (AID 743323). The settings on record: lower = more inhibition; at 28.7 µM (top of the series) unless noted. In a few lines: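 1536-well qHTS; infected RBCs 0.3% parasitemia/2.5% Hct final; cpd 72 h 37 C 5% CO2; lysis buffer + SYBR Green I, o/n RT dark; FI 485/535; norm. to 0.29 uM artemisinin and DMSO, plate-stack corrected.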

The nature of assay [14]: qHTS profiling for inhibitors of Plasmodium falciparum (HB3) proliferation (AID 743324; active = well fitted curve in the direction sought with a large enough effect; an effect the other way counts as inactive or inconclusive;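 also: 100% = DMSO vehicle wells and 0% = artemisinin-treated control wells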). The settings on record: Plasmodium falciparum HB3 blood-stage proliferation; at 28.7 µM (top of the series) unless noted. In a few lines: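 SYBR Green fluorescence (485 ex/535 em) of lysed cultures, incubated overnight at room temperature in the dark, quantifies parasite DNA. Infected erythrocytes at 0.3% parasitemia and 2.5% hematocrit were exposed 72 h; values normalized to DMSO and 0.29 uM artemisinin controls.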

Assay [15] in a line: Identifying Small Molecule Inhibitors of Pancreatic Cancer Stem Cells (SN12C, Adherent) (AID 1259358; active = well fitted curve in the direction sought with a large enough effect; an effect the other way counts as inactive or inconclusive;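 also: cell survival measured after 48 h of compound exposure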). The method, boiled down: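 Endpoint: ATP-based luminescence, 48 h drug exposure. Bortezomib at 9.2 uM final as full-kill control; DMSO vehicle as negative control; activity normalized between vehicle and cell-free wells.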
Assay [16] can be described thus: Identifying Small Molecule Inhibitors of Pancreatic Cancer Stem Cells (SN12C, Spheroid) (AID 1259360; active = well fitted curve in the direction sought with a large enough effect; an effect the other way counts as inactive or inconclusive;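 also: 100% = DMSO-treated cells and 0% = wells without cells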). The settings on record: Potency: SN12C spheroid viability. In a few lines:
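Luminescent ATP readout (CellTiter-Glo) quantifies surviving cells after a 48 h drug incubation. Normalization uses DMSO wells as no inhibition and media-only wells as full inhibition; bortezomib served as positive control.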

The nature of assay [17]: qHTS assay to identify small molecule inhibitors of chordoma cells - UCH-2 (AID 1259356; active = well fitted curve in the direction sought with a large enough effect; an effect the other way counts as inactive or inconclusive; also: % is scaled to controls: 0 for no effect and ±100 for the full control effect).

On to `CC[C@H](NC(=O)[C@H](C)NC)C(=O)N1C[C@@H](O)C[C@H]1Cc1c(-c2[nH]c3cc(F)ccc3c2C[C@H]2C[C@H](O)CN2C(=O)[C@H](CC)NC(=O)[C@H](C)NC)[nH]c2cc(F)ccc12`, for which, in [1], the parasite growth, % of DMSO control was 4.9%. In assay [2], this compound registered a parasite growth remaining, % of DMSO control (lower = more inhibition) of 8.23%. This compound gave a parasite growth, % of control (lower = inhibition) in [3] of 6.15%. This compound came in with a growth, % of control in assay [4] of 6.85%. Moreover, the cell viability, % of control (lower = more cytotoxic) in assay [5] worked out at 19.2%. Besides, the viability (% of control) in [6] is 7.23%. For the same compound, the Potency entry in [7], in assay [8], in assay [9] and in [10] was “inactive” each time.

The compound `COc1ccc(-c2cc3nccn3c(Nc3ncccc3C(N)=O)n2)cc1OC` registered a parasite growth remaining, % of DMSO control (lower = more inhibition) in assay [2] of 9.28%. The same compound showed a parasite growth, % of control (lower = inhibition) in [3] of 5.75%. The compound further had a growth, % of control in [4] of 2.93%. Also, the cell viability, % of control (lower = more cytotoxic) in assay [5] is 47.7%. Moreover, the viability (% of control) in [6] turned out to be 26.1%. In addition, the Potency entry in [7] and in assay [8] was “inactive” each time. Moreover, the Potency in [9] was 14.8 µM (active); in assay [10], 2.64 µM (active).

Compound `Oc1cc(O)cc(C=Cc2ccc(O)c(O)c2)c1` yielded a parasite growth, % of DMSO control in [1] of 39.8%. The parasite growth remaining, % of DMSO control (lower = more inhibition) in assay [2] is 76.7%. The compound further returned a parasite growth, % of control (lower = inhibition) in assay [3] of 32.1%. The growth, % of control in [4] stood at 50.9%. In addition, the cell viability, % of control (lower = more cytotoxic) in assay [5] turned out to be 3.35%. Further, the viability (% of control) in assay [6] stood at 3.72%. Further, the Potency in assay [7] was 23.5 µM (active); in [8], 4.18 µM (active); in [9] it was 20.9 µM (active); in assay [11], 18.7 µM (active).

The compound `OC[C@H]1O[C@@H](O[C@H]2[C@@H](O)[C@@](O)(CO)O[C@@H]2CO)[C@H](O)[C@@H](O)[C@@H]1O` yielded a parasite growth, % of DMSO control in assay [1] of 87.6%. This compound also had a parasite growth remaining, % of DMSO control (lower = more inhibition) in assay [2] of 72.5%. Further, in [3], the parasite growth, % of control (lower = inhibition) stood at 79.8%. The compound further registered a growth, % of control in assay [4] of 88%. In addition, the cell viability, % of control (lower = more cytotoxic) in [5] worked out at 137%. The viability (% of control) in assay [6] worked out at 96.1%. Besides, the Potency entry in assay [7], in assay [8], in assay [9] and in assay [11] was “inactive” each time.

Turning to `O=C(O)CCNc1cc(N2CCc3ccccc3CC2)nc(-c2ccccn2)n1`, the parasite growth, % of DMSO control in [1] amounted to 19.7%. The same compound had a parasite growth remaining, % of DMSO control (lower = more inhibition) in assay [2] of 48.3%. In [3], this compound gave a parasite growth, % of control (lower = inhibition) of 20.6%. Further, in [4], the growth, % of control stood at 5.23%. Also, the cell viability, % of control (lower = more cytotoxic) in assay [5] stood at 158%. For the same compound, the viability (% of control) in assay [6] is 91.6%. Further, the Potency result in assay [7] and in [8] was “inactive” in each case. In addition, the Potency in assay [9] and in [10] was 26.4 µM (active) throughout.

Take `O=C1C(c2c(O)[nH]c3ccccc23)=Nc2ccccc21`: in [1], the parasite growth, % of DMSO control was found to be 90.1%. Further, in assay [2], the parasite growth remaining, % of DMSO control (lower = more inhibition) came out at 86.5%. The parasite growth, % of control (lower = inhibition) in [3] is 73.7%. Also, the cell viability, % of control (lower = more cytotoxic) in assay [5] worked out at 52.3%. The same compound had a viability (% of control) in assay [6] of 68.6%. Further, the Potency entry in assay [7] and in assay [8] was “inactive” in each case. In addition, the Potency in [9] is 0.469 µM (active); in [11], 26.4 µM (active); in [12], 29.6 µM (active).

In turn, `CN(C)CCCNC(=O)c1ccc(-c2cc(O)c3ncccc3c2)cc1` displayed an activity, percent of control in assay [13] of 5.19%. In assay [14], the remaining proliferation (% of control), lower = more inhibition stood at 5.15%. This compound registered a parasite growth, % of DMSO control in assay [1] of 25.8%. Besides, the cell viability, % of control (lower = more cytotoxic) in assay [5] was found to be 48.4%. This compound also registered a viability (% of control) in assay [6] of 19.6%. Also, the Potency result in assay [7], in assay [8], in [15] and in [16] was “inactive” in each case. Moreover, the Potency in assay [9] is 16.6 µM (active); in [11], 14.8 µM (active); in assay [12] it was 14.8 µM (active).

In assay [1], `Fc1ccc(C(c2ccc(F)cc2)N2CCN(CC=Cc3ccccc3)CC2)cc1` showed a parasite growth, % of DMSO control of 6.36%. This compound also came in with a parasite growth remaining, % of DMSO control (lower = more inhibition) in [2] of 14.4%. In assay [3], the parasite growth, % of control (lower = inhibition) was 44.1%. The compound also gave a growth, % of control in assay [4] of 5.16%. For the same compound, the cell viability, % of control (lower = more cytotoxic) in assay [5] is 18.7%. The compound further had a viability (% of control) in [6] of 30.9%. For the same compound, the Potency entry in assay [7], in [8] and in assay [9] was “inactive” throughout. Besides, in assay [11], the Potency was 16.6 µM (active). For the same compound, the compound was called inactive in assay [17].

`O=c1[nH]c(=O)n([C@H]2C[C@@H](O)[C@@H](CO)O2)cc1C(F)(F)F` returned a parasite growth, % of DMSO control in assay [1] of 62.3%. In [2], this compound had a parasite growth remaining, % of DMSO control (lower = more inhibition) of 62%. The parasite growth, % of control (lower = inhibition) in assay [3] was 91.9%. Also, in assay [4], the growth, % of control was 36.7%. The cell viability, % of control (lower = more cytotoxic) in assay [5] is 118%. Also, in assay [6], the viability (% of control) amounted to 13.9%. For the same compound, the Potency result in [7] and in assay [8] was “inactive” in each case. Also, the Potency is 5.26 µM (active) in assay [9], 3.32 µM (active) in assay [11] and 1.32 µM (active) in assay [12].
